# Measurements taken from PubChem BioAssay (NCATS).
# Records with an inconclusive call do not appear. Where a call stands in place of a potency, no number is given. Activity calls are given as the source filed them. Calls come from the whole dose curve; as a rule, active = well fitted inhibition curve with a large enough effect; inconclusive = small, poorly fitted or top-dose-only effect; inactive = flat fitted curve, though single readings scatter.
# Target: Tyrosine-protein phosphatase non-receptor type substrate 1 (Homo sapiens) + Leukocyte surface antigen CD47 (Homo sapiens) (UniProt P78324+Q08722)
# Sequence (P78324 whole entry, looked up): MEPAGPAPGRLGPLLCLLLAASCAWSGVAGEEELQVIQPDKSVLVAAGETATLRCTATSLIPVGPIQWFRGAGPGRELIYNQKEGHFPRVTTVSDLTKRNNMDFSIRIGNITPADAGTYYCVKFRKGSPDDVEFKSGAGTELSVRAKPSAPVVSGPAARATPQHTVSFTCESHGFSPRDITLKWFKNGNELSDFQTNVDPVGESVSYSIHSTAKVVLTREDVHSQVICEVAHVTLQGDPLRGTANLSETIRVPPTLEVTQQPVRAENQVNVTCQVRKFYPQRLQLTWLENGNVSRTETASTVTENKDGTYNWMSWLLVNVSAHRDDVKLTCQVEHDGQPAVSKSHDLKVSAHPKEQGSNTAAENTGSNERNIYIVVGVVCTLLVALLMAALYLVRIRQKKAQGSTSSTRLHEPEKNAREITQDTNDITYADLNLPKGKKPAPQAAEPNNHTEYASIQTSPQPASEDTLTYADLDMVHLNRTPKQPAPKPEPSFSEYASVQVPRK
# Sequence (Q08722 whole entry, looked up): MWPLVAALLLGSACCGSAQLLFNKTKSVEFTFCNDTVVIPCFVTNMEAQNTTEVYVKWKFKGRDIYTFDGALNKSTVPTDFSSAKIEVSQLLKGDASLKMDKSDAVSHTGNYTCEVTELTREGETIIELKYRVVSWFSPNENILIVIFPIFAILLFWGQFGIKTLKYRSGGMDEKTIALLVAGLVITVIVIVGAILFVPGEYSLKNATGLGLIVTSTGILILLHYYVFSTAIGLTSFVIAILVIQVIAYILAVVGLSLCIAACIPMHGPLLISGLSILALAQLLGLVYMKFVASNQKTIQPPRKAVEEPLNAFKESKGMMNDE
# Assay: CD47-SIRPalpha protein protein interaction - Alpha assay qHTS validation (AID 1347059)
# Conditions: AlphaScreen CD47-His/biotin-SIRPalpha binding, LOPAC; series mostly up to 38.3 µM
# Description: SIRPalpha is a myeloid cell expressed immunomodulatory receptor that binds the tumor expressed immune checkpoint CD47. Therapeutic disruption of this interaction leads to immune-mediated tumor rejection. This assay was used to quantitate CD47-SIRPalpha binding biochemically and evaluate chemical libraries for novel CD47-SIRPalpha inhibitors. To recapitulate the biological interaction of CD47 and SIRPalpha, we designed expression constructs to produce their recombinant, soluble, extracellular interaction domains. CD47 was produced with an N-terminal 6His tag. SIRPalpha was produced with an N-terminal Avi-Tag for site-specific biotin incorporation. The CD47-SIRPalpha interaction was measured by AlphaScreen using affinity tag linked reagents (Ni-NTA acceptor bead and streptavidin donor bead). SIRPalpha without biotin incorporation was used as a positive control inhibitor.
# PROTOCOL TABLE (as described by Miller, T. et al. 2019)
# SEQUENCE No. (e.g., 1, 2, 3, etc.); […] (e.g., Cells, Incubation, Reagent, etc.); VALUE and DESCRIPTION.
# 1a. Reagent. 2 uL SIRPalpha-biotin (25 nM) added to respective wells in Assay buffer; white/solid bottom high base, med bind 1536-well plates (Greiner 789075)
# 1b. Reagent. 2 uL Assay buffer negative control for background fluorescence
# 2. Reagent. 23 nL library compounds (7-pt, 1:4 intraplate titration series) or DMSO control transferred by Pin Tool
# 3. Centrifuge. Centrifuge plate for 30 s at 1000 RPM
# 4. Incubation.#Incubate reagents at room temperature for 30 min, protected from light
# 5. Reagent. 2 uL CD47-His (12.5 nM) in Assay buffer
# 6. Centrifuge. Centrifuge plate for 30 s at 1000 RPM
# 7. Incubation.#Incubate reagents at room temperature for 30 min, protected from light
# 8. Reagent. 1 uL Ni-NTA beads (10 ug/mL) added to respective wells
# 9. Reagent. 1 uL SAV beads (10 ug/mL) added to respective wells
# 10. Centrifuge. Centrifuge plate for 30 s at 1000 RPM
# 11. Incubation. Incubate reagents at room temperature for 30 min, protected from light
# 12. Detector. Measure AlphaScree n on EnVision (1536A1 aperture)
# Where possible, perform Donor bead dilution and addition away from direct sunlight or with bright overhead lights turned off (<100 lux, similar to hallway lighting). Lighting should still be bright enough to allow accurate pipetting.
# 1. Assay buffer composition.#Phosphate buffered saline (PBS; 10 mM Phosphate, 137 mM NaCl, and 2.7 mM KCl; pH 7.4), 0.05% IGEPAL CA-630
# 2. 23nL of […] library compounds (7 plates) or DMSO vehicle control transferred to 9 Greiner white/solid bottom high base, TC plates in 7 interplate 1:5 titrations (see Yasgar, A. et al. 2008) with Pintool. Two of the 9 plates are DMSO-only in compound field at beginning and end of compound library-treated plates.
# 12. Aperture = 1536 plate HTS AlphaScreen; plate-detector distance = 0; Total measurement time = 240; Ex. time = 80 ms (33%); Afterglow CT1 corr. factor = 0; Glow CT2 corr. factor = 0; Bleach CT3 corr. factor = 0; Ref. signal= 417733; Ref. AD gain = 2
SMILES,Potency,outcome
CC(CCc1ccc(O)cc1)NCCc1ccc(O)c(O)c1 (stereo not given),inactive,
NCCc1cnc[nH]1,inactive,
Cc1cc(C(C)(C)C)c(O)c(C)c1CC1=NCCN1,inactive,
NCCCCCC(=O)O,inactive,
CN(CCOc1ccc(NS(C)(=O)=O)cc1)CCc1ccc(NS(C)(=O)=O)cc1,inactive,
Cn1ccc2cc3c(cc21)CCN3C(=O)Nc1cccnc1,inactive,
Cc1ccc(-c2cc(C(F)(F)F)nn2-c2ccc(S(N)(=O)=O)cc2)cc1,inactive,
O=c1c(-c2ccc(O)cc2)coc2cc(O)cc(O)c12,inactive,
Cc1cn([C@H]2C=C[C@@H](CO)O2)c(=O)[nH]c1=O,inactive,
CN1CCN(C2=Nc3cc(Cl)ccc3Nc3ccccc32)CC1,inactive,
Cc1cc(C(C)(C)C)cc(C)c1CC1=NCCN1,inactive,
Cn1cnc2c1c(=O)[nH]c(=O)n2C,inactive,
CN1CCC(=C2c3ccccc3C=Cc3ccccc32)CC1,inactive,
NCCS(=O)(=O)O,inactive,
CCOC(=O)C(C)(C)Oc1ccc(Cl)cc1,inactive,
COc1ccccc1N1CCN(CC(O)COc2cccc3ccccc23)CC1 (stereo not given),inactive,
NC12CC3CC(CC(C3)C1)C2,inactive,
O=c1[nH]cc(F)c(=O)[nH]1,inactive,
CN1CCC(=C2c3ccccc3CC(=O)c3sccc32)CC1,inactive,
C[C@](N)(Cc1ccc(O)c(O)c1)C(=O)O,inactive,

SMILES,Potency,outcome
CCCNCC(O)COc1ccccc1C(=O)CCc1ccccc1 (stereo not given),inactive,
CCc1cccc2c3c([nH]c12)C(CC)(CC(=O)O)OCC3 (stereo not given),inactive,
CCC1(C)CC(=O)NC1=O (stereo not given),inactive,
CC(C)NCC(O)c1ccc(O)c(O)c1 (stereo not given),inactive,
O=C(c1ccc(F)cc1)C1CCN(CCn2c(=O)[nH]c3ccccc3c2=O)CC1,inactive,
CN(C)CCC=C1c2ccccc2C=Cc2ccccc21,inactive,
CC(C)C(=O)Nc1ccc([N+](=O)[O-])c(C(F)(F)F)c1,inactive,
O=C(Nc1ccc([N+](=O)[O-])cc1Cl)c1cc(Cl)ccc1O,inactive,
OCCN(CCO)c1nc(N2CCCCC2)c2nc(N(CCO)CCO)nc(N3CCCCC3)c2n1,inactive,
CN(C)c1nc(N(C)C)nc(N(C)C)n1,inactive,
N[C@@H](Cc1c[nH]c2ccc(O)cc12)C(=O)O,inactive,
Nc1ccn([C@H]2CC[C@@H](CO)O2)c(=O)n1,inactive,
Cn1c(=O)c2[nH]cnc2n(C)c1=O,inactive,
CCCCc1oc2ccccc2c1C(=O)c1cc(I)c(OCCN(CC)CC)c(I)c1,inactive,
CN(C)CCOC(c1ccccc1)c1ccccc1,,inactive
COc1cc2nc(N3CCN(C(=O)c4ccco4)CC3)nc(N)c2cc1OC,inactive,
Clc1ccc(C(c2ccccc2Cl)C(Cl)Cl)cc1 (stereo not given),inactive,
Nc1nc2c(ncn2COC(CO)CO)c(=O)[nH]1,inactive,
CC(C)Cc1ccc(C(C)C(=O)O)cc1 (stereo not given),inactive,
O=C1Cc2cc(CCN3CCN(c4nsc5ccccc45)CC3)c(Cl)cc2N1,inactive,
